# Screening data as filed in PubChem.
# AmpC no deterg: qHTS Inhibitors of AmpC Beta-Lactamase (assay without detergent); P00811; AmpC nitrocefin hydrolysis, absorbance 480 nm, 0.0001% Triton; Potency, µM (top dose mostly 57.1 µM), for the others: top-dose activity change, negative = inhibition, usual class: inhibitors; hit rate 0.52% among 330,000; AID 485341, 2010;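 further: plate controls were no compound for no effect and no enzyme for full effect; nearly all actives have a fitted effect of over 20% in size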
# Target sequence (P00811 whole entry, looked up): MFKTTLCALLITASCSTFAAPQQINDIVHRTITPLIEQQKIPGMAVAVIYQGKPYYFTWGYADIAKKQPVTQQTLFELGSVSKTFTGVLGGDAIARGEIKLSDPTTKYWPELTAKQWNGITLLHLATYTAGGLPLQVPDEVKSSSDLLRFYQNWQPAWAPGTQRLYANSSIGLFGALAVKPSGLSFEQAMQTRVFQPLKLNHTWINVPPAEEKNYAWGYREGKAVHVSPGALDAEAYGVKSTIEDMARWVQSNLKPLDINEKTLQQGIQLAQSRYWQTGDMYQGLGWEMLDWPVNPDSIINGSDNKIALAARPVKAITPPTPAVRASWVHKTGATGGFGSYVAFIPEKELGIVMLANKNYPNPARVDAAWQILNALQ
#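 20 mM phosphate pH 7.0 + 0.01% (detergent screen) or 0.0001% Triton X-100; 5.3 nM AmpC reagent; cpd preinc 15 min RT; nitrocefin (800 uM stock) to start; A480 q20 s × 4 min; Activity was normalised to no-enzyme and no-compound control wells.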
# Pf growth 96h: Primary qHTS for delayed death inhibitors of the malarial parasite plastid, 96 hour incubation; Potency, µM (doses to about 28.7 µM), for inactives: at the top dose activity change, negative = inhibition, most hits filed as inhibitors; AID 504834, 2011; P. falciparum luciferase reporter growth, 96 h; hit rate 6.9% among 320,000
#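 Erythrocytes infected with luciferase-expressing P. falciparum were dispensed at 2% hematocrit and 0.05% parasitemia (final), then incubated with compounds 96 hours at 37 C in 5% CO2. Luminescence after detection reagent addition reported growth.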
# AmpC detergent: qHTS Inhibitors of AmpC Beta-Lactamase (assay with detergent); P00811; AmpC hydrolysis of nitrocefin, absorbance 480 nm, 0.01% Triton; Potency, µM (doses to about 114 µM), for the others: at the top dose activity change, negative = inhibition, usual class: inhibitors; hit rate 0.041% among 370,000;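 further: 0% = no-compound wells and -100% = no-enzyme wells; nearly all actives have a fitted effect of over 25% in size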
#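 AmpC (5.3 nM in the dispensed reagent) in 20 mM phosphate pH 7.0 with 0.01% (detergent screen) or 0.0001% Triton X-100 was preincubated with compounds for 15 min at room temperature. Nitrocefin was then added from an 800 uM solution, and hydrolysis was followed at 480 nm.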
# Pf growth 48h: Primary qHTS for delayed death inhibitors of the malarial parasite plastid, 48 hour incubation; hit rate 5.9% among 310,000; AID 504832, 2011; P. falciparum luciferase growth in erythrocytes, 48 h; Potency, µM (doses to about 28.7 µM), for the others: at the highest dose activity change, negative = inhibition, actives largely listed as inhibitors
#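 Read-out is firefly luciferase luminescence from an integrated reporter in P. falciparum, so falling signal marks reduced parasite growth. Infected erythrocytes were at 2% hematocrit and 0.1% parasitemia (final) in Albumax-supplemented RPMI 1640.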
# AMA1-RON2 inh: qHTS for Inhibitors of AMA1-RON; Towards Development of Antimalarial Drug Lead: Primary Screen; Plasmodium falciparum AMA1 (3D7) - RON2 peptide interaction; AlphaScreen AMA1-biotinylated RON2 peptide binding; Potency, µM (titrated, usually from 58.2 µM), inactives show top-dose activity change, negative = inhibition, hits mostly inhibitors; hit rate 0.2% among 360,000; AID 720542, 2013;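 further: 0% = vehicle wells and -100% = peptide control; nearly all actives have a fitted effect of over 45% in size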
#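 AMA1 (3D7) with his tag at 25 nM final met compounds first, then biotinylated RON2 peptide at 25 nM; detection used donor plus acceptor beads, 10 µg/mL apiece, read by AlphaScreen after 30 min at room temperature.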
# HCV inhibitor: qHTS Assay for Inhibitors of Hepatitis C Virus (HCV); Huh7.5.1 HCVcc-Cre infection, luciferase reporter, 44 h; hit rate 3.4% among 340,000; Potency, µM (highest dose often 41.8 µM), for the others: at the top dose activity change, negative = inhibition, actives largely listed as inhibitors
#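 Compounds are dispensed onto cells plated 4 h earlier at 1,000 per well, with HCVcc-Cre virus (about 0.5 moi) added next. Following 44 h of culture, luminescent signal is measured for 15 sec after 15 min with substrate at room temperature.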
# Active calls of the source: *; ? = inconclusive; / = no result given; [ ] = dose if it differs, or a comment. A selection: hits, their analogues and other compounds. The true share with any hit is near 11%. The call rests on the fitted dose curve; in most records, active means well fitted curve in the direction sought with a large enough effect; inconclusive means small, poorly fitted or top-dose-only effect, or another doubt; inactive means no such curve, though single readings can be large; an effect the other way counts as inactive or inconclusive. Unless noted, on the % scale 0 is the no-effect control and ±100 the full control effect; potency means the concentration at half of the fitted maximal effect.
SMILES,AmpC no deterg,Pf growth 96h,AmpC detergent,Pf growth 48h,AMA1-RON2 inh,HCV inhibitor
Cc1cc(-c2ccccc2)cc(C)[n+]1Cc1ccccc1,-8%,0.37µM*,-14%,0.74µM*,4%,-14%
Cc1ccccc1NC(=O)Cc1nc(COC(=O)CCNS(=O)(=O)c2ccccc2)cs1,-31%,?,?,10µM*,-2%,?
CCCC(=O)NC(Nc1ccccc1F)C(Cl)(Cl)Cl (configuration not stated),-14%,?,-7%,?,/,/
CC(C)Nc1ccc(-c2nc(-c3ccco3)no2)cc1[N+](=O)[O-],/,/,21%,/,/,/
CC1(C)N=C(N)N=C(N)N1c1ccc(OCCCOc2ccccc2)c(Cl)c1,114%,0.023µM*,-8%,0.026µM*,14%,?
NC1=NC(c2ccccc2)N=C(Nc2ccccc2)N1 (configuration not stated),-26%,2.9µM*,-5%,4.7µM*,/,/
Cc1ccc(C)c(S(=O)(=O)N2CCCCC2CCNC(=O)C(=O)NCc2cccnc2)c1 (configuration not stated),86%,?,0%,?,-24%,-25%
COc1ccc(CCNC(=O)c2sc3nc4n(c(=O)c3c2C)CCCC4)cc1OC,/,/,11%,/,/,/
CCC(C(=O)OCc1csc(CC(=O)Nc2ccccc2C)n1)c1ccccc1 (configuration not stated),-5%,?,?,12µM*,44%,-24%
CCC(CO)Oc1cc(NCc2ccccc2Cl)c2ncn(C(C)C)c2c1 (configuration not stated),88%,?,6%,3.3µM*,-12%,2.2µM*
CN(C(=O)CSc1nc2c(c(=O)[nH]1)CCCC2)c1ccccc1,/,/,12%,/,/,/
CC(=O)N1CCN(c2ccc(S(=O)(=O)N3CCCCC3)cc2[N+](=O)[O-])CC1,45%,/,/,/,-4%,-6%
O=S(=O)(NCc1ccccc1)c1ccc(S(=O)(=O)N(Cc2ccccn2)C2CCCC2)cc1,-25%,?,4%,10µM*,-3%,?
O=[N+]([O-])c1cc(Cl)c(O)c(-[n+]2c(-c3ccccc3)cc(-c3ccccc3)cc2-c2ccccc2)c1,96%,?,?,?,-13%,?
COc1ccccc1NS(=O)(=O)c1cc(NC(=O)Cc2n[nH]c(=O)c3ccccc23)ccc1Cl,-13%,/,/,/,-13%,3.2µM*
O=C(NCc1ccc(F)cc1)c1ccc(CSc2nc3ccncc3n2Cc2ccc(F)cc2)cc1,/,/,19%,/,/,/
CN(C)S(=O)(=O)c1cccc(NC(=O)CN2C(=O)NC(Cc3c[nH]c4ccccc34)C2=O)c1 (configuration not stated),-53%,-29%,5%,-5%,9%,1.6µM*
CCC(C)(C)C(=O)O[C@@H]1C[C@H](C)C=C2C=C[C@H](C)[C@@H](CC[C@H]3C[C@@H](O)CC(=O)O3)[C@H]21,/,-25%[12.8 µM],/,-6%[12.8 µM],/,/
Cn1cc(C(=O)N2CCc3ccccc3C2)c(=O)c2cc(S(=O)(=O)N3CCCCC3)ccc21,109%,3.7µM*,?,-17%,/,/
COc1ccc(C(=O)n2nc(C)c(Br)c2C)cc1,-14%,0.47µM*,0%,?,2%,2%
CN(C)CCNC(=O)c1cccc(S(=O)(=O)Nc2ccc(F)cc2)c1,-10%,17%,3%,110%,-14%,7%
C/C(=N\Nc1nccnc1Cl)c1ccc(F)cc1,-10%,-12%,-8%,0%,41%,15%
c1ccc(Cn2c(CNc3nc4ccccc4n3CCN3CCCCC3)nc3ccccc32)cc1,73%,-20%,6%,4.7µM*,-30%,11µM*
CCOC(=O)C(=CNc1cccnc1Oc1ccc(C)c2c1CCC2)C(=O)OCC,-3%,8.3µM*,1%,12µM*,-17%,?
CCc1ccc(NC(=O)c2ccc(CN3CC(=O)N4CCCCC4C3=O)cc2)cc1 (configuration not stated),/,/,2%,/,/,/
SMILES,AmpC no deterg,Pf growth 96h,AmpC detergent,Pf growth 48h,AMA1-RON2 inh,HCV inhibitor
Cc1ccc(-c2cc(C(=O)N(Cc3ccccc3)Cc3ccco3)no2)cc1F,/,/,17%,/,/,/
O=C(c1ccc(Cl)cc1)N1CCN=C1c1ccccc1,-11%,364%,8%,10%,13%,-2%
CCOc1ccc(C2CC(=O)Nc3c2c(=O)nc(SCc2ccccc2C)n3C)cc1OC (configuration not stated),/,/,2%,/,/,/
Cc1ccccc1-c1nn(-c2ccc(F)cc2F)cc1CNCCN(C)C,19%,13µM*,?,?,18%,-16%
Cc1cccc(NC(=O)COC(=O)CCc2c[nH]c3ccccc23)c1C,-29%,?,-5%,13µM*,2%,-4%
Cc1cc(O)c(C(C)C)cc1C1(c2cc(C(C)C)c(O)cc2C)OC(=O)c2ccccc21,-51%,1.2µM*,3%,2.1µM*,-11%,5.6µM*
CCOC(=O)N1CCC(c2nc3ccccc3[nH]2)CC1,-10%,9.3µM*,-11%,/,3%,11%
O=C(Nc1ccncc1)c1cn(-c2ccccc2)nc1-c1cccs1,-7%,2.9µM*,11%,/,-9%,?
COc1nc(N2CCCCCC2)nc(N2CCCCCC2)n1,29%,-27%,-1%,2%,24%,10µM*
CCCCCNC(=O)C(C#N)c1nc2ccccc2nc1N1CCCC1 (configuration not stated),-9%,/,-5%,20%,-2%,10%
COC(=O)CCC(=O)OC1(C)C(=O)C=C2C=C(C3CC3)N(CCc3c[nH]c4ccccc34)C=C2C1=O (configuration not stated),56%,?,1%,12µM*,-18%,-11%
Cc1ccc(NS(=O)(=O)c2cc3[nH]c(=O)c(=O)[nH]c3cc2C)cc1Cl,/,/,5%,/,/,/
CCOc1ccc2nc(NC(=O)c3nc(SCc4ccc(C)cc4)ncc3Cl)sc2c1,/,/,17%,/,/,/
O=S(=O)(c1cccc(F)c1)N1CCc2sccc2C1c1ccc(OC(F)(F)F)cc1 (configuration not stated),-35%,?,-3%,13µM*,-14%,?
Cc1cccc(C(=O)NCCc2nc3ccccc3n2Cc2ccc(Cl)cc2)c1,/,/,7%,/,/,/
